Assay outcomes as filed in PubChem BioAssay.
TDP1 cell noCPT: qHTS for Inhibitors of human tyrosyl-DNA phosphodiesterase 1 (TDP1): qHTS in cells in absence of CPT; DT40 Tdp1-/- hTDP1 cells, no CPT, ATP luminescence, 48 h; Potency, µM (titrated, usually from 46.2 µM), for the others: at the highest dose activity change, negative = growth inhibition, hits mostly inhibitors; 420,000 tested, 15% active; AID 686978, 2013; note: potency is the fitted concentration of half-maximal effect; nearly all actives have a fitted effect of over 55% in size
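Seeded 400 DT40-hTDP1 cells/well (vehicle DMSO, no 20 nM CPT); pinned compounds; ≥48 hr at 37 °C; CellTiter-Glo luminescence as viability measure.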
DT40 TDP1 CPT: growth inhibition of DT40 Tdp1-/-;hTDP1 cells with camptothecin (screen for TDP1 inhibitors) | 420,000 tested, 12% active | chicken DT40 Tdp1-/-;hTDP1 cells + 20 nM CPT, ATP luminescence, 48 h | Potency, µM (titrated, usually from 46.2 µM), for inactives: at the top dose activity change, negative = growth inhibition, usual class: inhibitors; note: potency is the fitted concentration of half-maximal effect; nearly all actives have a fitted effect of over 55% in size
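Cell growth measured by CellTiter-Glo luminescence after a minimum 48 h, 37 C compound exposure with 20 nM CPT in Tdp1-knockout DT40 cells stably expressing hTDP1, seeded 400/well; qHTS titration format.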
IL-1B inflam inh: blocks inflammasome-driven IL-1 beta release; 360,000 tested, 4.7% active; activity change, % at 57.5 µM; THP-1 LPS/ATP IL-1B secretion, AlphaLISA, 16 h; hits give low values; in the data active = activity change below about -50%; inconclusive = mostly about -30% to -49%
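THP-1 cells pretreated 1 hr with compounds (up to 57.5 uM final), then stimulated with LPS (250 ng/mL final) plus ATP (1.25 mM final); secreted IL-1B measured by AlphaLISA after 16 hr, decreased signal indicating inhibition.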
HT1080NT lethal: kills 2HG-producing HT-1080-NT fibrosarcoma cells; HT-1080-NT fibrosarcoma viability, CellTiter-Glo ATP luminescence, 48 h; Potency, µM (top dose mostly 46.1 µM), for inactives: at the highest dose activity, negative = less viability, hits mostly cytotoxic; 360,000 tested, 1.6% active; AID 686970;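 note: NT is the 2HG producing partner of a matched IDH1 knockdown line; potency is the fitted concentration of half-maximal effect; 0% = DMSO-treated cells and -100% = media-only wells without cells; nearly all actives have a fitted effect of over 55% in size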
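Read-out is CellTiter-Glo luminescence after 10 minutes at room temperature, following 48 hours' compound treatment of HT-1080-NT cells (750 cells/well, RPMI, 5% FBS, 37 degrees C).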
ELG1 repair inh: blocks ELG1-dependent DNA repair in HEK293T cells; HEK293T ELG1-luciferase reporter, luminescence, 16 h; DNA damage induced by 5-fluorouridine; Potency, µM (series often up to 46.1 µM), inactives show at the highest dose activity change, negative = inhibition, actives largely listed as inhibitors; 330,000 tested, 2.3% active; note: potency is the fitted concentration of half-maximal effect; nearly all actives have a fitted effect of over 55% in size
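Step one: seed 2,000 cells per well. Step two: pin-transfer compound or DMSO alongside 5-fluorouridine. Step three: incubate 16 hr, 37 °C, 5% CO2. Step four: add ONE-Glo, wait 30 min, read luminescence.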
HT1080 IDH1KD tx: kills HT-1080 cells with IDH1 knockdown; 360,000 tested, 2% active; HT-1080 IDH1 knockdown viability, ATP luminescence, 48 h; Potency, µM (top dose mostly 46.1 µM), inactives show top-dose activity, negative = toxicity, hits mostly cytotoxic;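 note: potency is the fitted concentration of half-maximal effect; 0% = DMSO wells and -100% = cell-free medium wells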
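After a 2 h attachment period, IDH1KD HT-1080 cells took pin-transferred compound for 48 h at 37 °C; ATP-based luminescence after 10 min room-temperature reagent incubation reported viability.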
Numbers without * were called inactive. Only some compounds are listed: those with a hit (about 19% of all), similar ones and a draw of the others. Unless noted, calls come from the whole dose curve; as a rule, active = well fitted curve in the direction sought with a large enough effect; inconclusive = small, poorly fitted or top-dose-only effect, or another doubt; inactive = no such curve, though single readings can be large; an effect the other way counts as inactive or inconclusive. Unless noted, % is set by controls: 0 for no effect and ±100 for the full control effect.

For O=C(c1ccco1)N1CCC2(CCCN(Cc3ccncc3)C2)CC1 the results were TDP1 cell noCPT -23.1% and DT40 TDP1 CPT 4.1%.
`COc1ccccc1C=NNc1ccc([N+](=O)[O-])cn1` gave TDP1 cell noCPT 6.5%, DT40 TDP1 CPT 2.2%, IL-1B inflam inh 15.0, HT1080NT lethal -1.3% and HT1080 IDH1KD tx 6.3%.
For CC(=O)Nc1ccc(-c2csc(NC(=O)C3CC(=O)N(c4ccc5c(c4)OCCO5)C3)n2)cc1 (stereo not drawn) the results were TDP1 cell noCPT 20.6µM*, DT40 TDP1 CPT 18.4µM*, IL-1B inflam inh 0.0, HT1080NT lethal 23.4%, ELG1 repair inh inconclusive and HT1080 IDH1KD tx -9.0%.
COc1cccc(Nc2nc(-c3ccccc3)c3cc(C)ccc3n2)c1 was read as TDP1 cell noCPT inconclusive and DT40 TDP1 CPT 7.31µM*.
`O=C(NCc1ccccc1)C(c1ccccc1F)n1c(=O)c(-c2ccco2)nc2ccccc21` (stereo not drawn) gave TDP1 cell noCPT 20.6µM*, DT40 TDP1 CPT inconclusive, IL-1B inflam inh -5.3, HT1080NT lethal -4.1% and HT1080 IDH1KD tx 0.2%.
For O=C(Nc1ccccc1Cl)C(Cl)C(=O)c1ccccc1 (stereo not drawn) the results were TDP1 cell noCPT 13µM*, DT40 TDP1 CPT 14.6µM*, IL-1B inflam inh -67.7*, HT1080NT lethal 12.3%, ELG1 repair inh 7.1% and HT1080 IDH1KD tx 18.2%.
CC(SC(C)C(=O)NN=Cc1cccc(Cl)c1)C(=O)NN=Cc1cccc(Cl)c1 (stereo not drawn) was read as TDP1 cell noCPT 16.4µM*, DT40 TDP1 CPT inconclusive, IL-1B inflam inh 17.9, HT1080NT lethal -20.1% and HT1080 IDH1KD tx inconclusive.
For CC1=C(C(=O)OCc2cc(C)on2)N2C(=O)[C@@H](NC(=O)OCc3cc(C)on3)[C@H]2SC1 the results were TDP1 cell noCPT -18.9%, DT40 TDP1 CPT -22.9%, IL-1B inflam inh 13.4, HT1080NT lethal 10.3%, ELG1 repair inh 5.2% and HT1080 IDH1KD tx 13.7%.
`Cc1ccc2cc(CN(c3cccc(C)c3C)S(=O)(=O)c3ccccc3)c(=O)[nH]c2c1` gave TDP1 cell noCPT inconclusive, DT40 TDP1 CPT inconclusive, IL-1B inflam inh 28.6, HT1080NT lethal 8.5%, ELG1 repair inh inconclusive and HT1080 IDH1KD tx -0.5%.
For CCC(C)NC(=S)Nc1ccc2nc(N3CCOCC3)cc(C)c2c1 (stereo not drawn) the results were TDP1 cell noCPT inconclusive, DT40 TDP1 CPT inconclusive, IL-1B inflam inh -1.8, HT1080NT lethal -3.4%, ELG1 repair inh -27.6% and HT1080 IDH1KD tx 3.6%.
`CCOc1ccc(C(=O)NC2CC(=O)N(c3ccc(C)cc3)C2)cc1OCC` (stereo not drawn) gave TDP1 cell noCPT inconclusive and DT40 TDP1 CPT -5.3%.
Screening CCn1cc(C(=O)OCC(=O)OC2CC(C)CCC2C(C)C)c(=O)c2ccc(C)nc21 (stereo not drawn) returned TDP1 cell noCPT inconclusive, DT40 TDP1 CPT 18.4µM*, IL-1B inflam inh -15.5, HT1080NT lethal inconclusive, ELG1 repair inh inconclusive and HT1080 IDH1KD tx inconclusive.
Screening O=C(NCc1ccco1)c1ccc(COc2cccc3ccccc23)cc1 returned TDP1 cell noCPT -16.4%, DT40 TDP1 CPT -5.9%, IL-1B inflam inh -60.2*, HT1080NT lethal 3.0%, ELG1 repair inh -3.3% and HT1080 IDH1KD tx -0.6%.
O=C(NC1CCN(Cc2ccccc2)CC1)c1cccc(S(=O)(=O)Nc2ccc(SC(F)F)cc2)c1 was read as TDP1 cell noCPT inconclusive, DT40 TDP1 CPT 23.1µM*, IL-1B inflam inh -21.5, HT1080NT lethal inconclusive, ELG1 repair inh inconclusive and HT1080 IDH1KD tx -19.5%.
Screening Cc1ccc(C)c(CN2C(=O)c3ccccc3S(=O)c3ccc(C(=O)N4CCCCC4)cc32)c1 (stereo not drawn) returned TDP1 cell noCPT 16.4µM* and DT40 TDP1 CPT 16.4µM*.
`CCc1ccccc1NC(=O)Cn1c(SCc2ccc(F)cc2)nc2ccncc21` gave TDP1 cell noCPT -0.2% and DT40 TDP1 CPT -22.3%.
`Cc1cc(-c2ccc(S(=O)(=O)Nc3ccc(Br)c(C)c3)s2)on1` gave TDP1 cell noCPT 14.6µM* and DT40 TDP1 CPT 23.1µM*.
Cc1cncc(NCc2cccc(Cl)c2)n1 was read as TDP1 cell noCPT -25.3%, DT40 TDP1 CPT -18.7%, IL-1B inflam inh 0.0, HT1080NT lethal -13.0% and HT1080 IDH1KD tx 8.0%.
For CSc1ncccc1C(=O)NCCc1ccc(S(N)(=O)=O)cc1 the results were TDP1 cell noCPT -9.7%, DT40 TDP1 CPT -0.9%, IL-1B inflam inh -2.8, HT1080NT lethal 20.1%, ELG1 repair inh 3.0% and HT1080 IDH1KD tx 12.8%.
Screening COc1cc2cc(C(c3nnnn3C3CCCCC3)N(C)C3CCCCC3)c(=O)[nH]c2cc1OC (stereo not drawn) returned TDP1 cell noCPT inconclusive, DT40 TDP1 CPT 23.1µM*, IL-1B inflam inh inconclusive, HT1080NT lethal inconclusive, ELG1 repair inh inconclusive and HT1080 IDH1KD tx inconclusive.
`Cc1ccc2nc3cc([N+](=O)[O-])cc([N+](=O)[O-])c3cc2c1` gave TDP1 cell noCPT 0.581µM*, DT40 TDP1 CPT 0.461µM*, IL-1B inflam inh -72.7*, HT1080NT lethal 3.6%, ELG1 repair inh 5.3% and HT1080 IDH1KD tx -12.7%.
For Oc1c(C(c2ccccc2F)N2CCN(c3ccccc3F)CC2)sc2nc(-c3ccco3)nn12 (stereo not drawn) the results were TDP1 cell noCPT -23.5% and DT40 TDP1 CPT -24.3%.
`CCCOc1ccc(C2c3c(oc4ccccc4c3=O)C(=O)N2c2nc(C)c(C(=O)OCC)s2)cc1` (stereo not drawn) gave TDP1 cell noCPT -19.9% and DT40 TDP1 CPT 8.3%.
O=C(NC1CCCC1)C1c2ccccc2OCC(=O)N1CCc1ccccc1 (stereo not drawn) was read as TDP1 cell noCPT inconclusive, DT40 TDP1 CPT -24.1%, IL-1B inflam inh 26.4, HT1080NT lethal 9.6% and HT1080 IDH1KD tx 3.6%.
For CCCCNc1ccc(C(F)(F)F)cc1S(=O)(=O)NCCc1ccc(F)cc1 the results were TDP1 cell noCPT 6.51µM*, DT40 TDP1 CPT 18.4µM*, IL-1B inflam inh -63.3*, HT1080NT lethal inconclusive, ELG1 repair inh -16.3% and HT1080 IDH1KD tx inconclusive.
